In experiment [1] the target is Cellular tumor antigen p53 (Homo sapiens) (UniProt P04637). The experiment can be described thus: Primary qHTS for small molecule compounds that upregulate eGFP-tagged delta133p53alpha (in N-terminal) cells. (AID 2060322). Further: nearly all actives have a fitted effect of over 75% in size. Further: potency means the concentration at half of the fitted maximal effect.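 On activation: cells pre-induced with doxycycline then dosed without doxycycline; series mostly up to about 56 µM; 0% = DMSO vehicle and 100% = reference activator.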 The conditions noted are these: NCI-H358 eGFP-delta133p53alpha fluorescence, 24 h; activation: active compounds read high. The essentials: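 NCI-H358 cells pre-induced 24 h with 10 ng/ml doxycycline for eGFP-delta133p53alpha, plated dox-free and exposed 24 h at 37C to titrated compounds. Fixed, Hoechst-stained; gated GFP peak intensity by laser scanning cytometry, normalized to DMSO (0%) and 57.5 uM 5-azacytidine (100%).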
Chain of Cellular tumor antigen p53 (Homo sapiens) (P04637 whole entry, looked up, the tested form may be a part): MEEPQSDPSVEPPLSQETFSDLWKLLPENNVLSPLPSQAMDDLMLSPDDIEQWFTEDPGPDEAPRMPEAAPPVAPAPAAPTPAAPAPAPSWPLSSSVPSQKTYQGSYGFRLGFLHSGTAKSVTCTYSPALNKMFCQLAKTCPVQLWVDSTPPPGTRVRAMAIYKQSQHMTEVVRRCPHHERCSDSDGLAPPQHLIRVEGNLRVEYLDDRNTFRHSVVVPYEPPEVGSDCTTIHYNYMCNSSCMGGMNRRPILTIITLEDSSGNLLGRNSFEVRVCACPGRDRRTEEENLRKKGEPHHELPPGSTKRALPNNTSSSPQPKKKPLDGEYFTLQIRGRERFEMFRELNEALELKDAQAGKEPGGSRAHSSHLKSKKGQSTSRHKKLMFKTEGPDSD
(In general: qHTS replaces the single test concentration by a dilution series.)

Experiment [2] can be described thus: BET inhibitor-based combinations targeting novel dependencies in MECOM-rearranged (r) AML: SET-2 cell line (AID 2202231). Further: nearly all actives have a fitted effect of over 35% in size. Further: potency means the concentration at half of the fitted maximal effect.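 On viability: plate controls were DMSO treated cells for no effect and wells without cells for full effect.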 The conditions noted are these: SET-2 AML cells viability, CellTiter-Glo luminescence, 48 h; viability: active compounds read low, concentration not given here. The essentials:
(§1)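 500 cells/well; 11-pt dose curve; 48 h, standard incubator; CellTiter-Glo luminescence after 15 min RT; DMSO/empty-well normalization; AUC plus Z-AUC (mean-centered within each line).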
In general terms: Cellular ATP, detected with luciferase, serves as a proxy for viable cell number.

A short description of experiment [3]: BET inhibitor-based combinations targeting novel dependencies in MECOM-rearranged (r) AML: OCI-AML3 cell line (AID 2202232). Further: potency means the concentration at half of the fitted maximal effect; nearly all actives have a fitted effect of over 35% in size. The conditions noted are these: Potency: OCI-AML3 viability. In short, it runs like this:
as §1

Experiment [4] can be described thus: BET inhibitor-based combinations targeting novel dependencies in MECOM-rearranged (r) AML: HNT-34 cell line (AID 2202234). Further: nearly all actives have a fitted effect of over 35% in size. Further: potency means the concentration at half of the fitted maximal effect. In short, it runs like this: (§2)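 Cells were plated at 500 per well and exposed to each drug across an 11-point dose range for 48 hr at standard incubator conditions. Viability was read by CellTiter-Glo luminescence, and activity was expressed as AUC and per-cell-line Z-transformed AUC.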

Experiment [5] can be described thus: BET inhibitor-based combinations targeting novel dependencies in MECOM-rearranged (r) AML: AML-191 cell line (AID 2202236; further: potency means the concentration at half of the fitted maximal effect; nearly all actives have a fitted effect of over 35% in size). In short, it runs like this:
as §1

Experiment [6] in a line: BET inhibitor-based combinations targeting novel dependencies in MECOM-rearranged (r) AML: MV-4-11 cell line (AID 2202233). Further: nearly all actives have a fitted effect of over 45% in size. Further: potency means the concentration at half of the fitted maximal effect. The essentials:
as §2

Experiment [7] is described as follows: BET inhibitor-based combinations targeting novel dependencies in MECOM-rearranged (r) AML: UCSD-AML1 cell line (AID 2202235). Further: nearly all actives have a fitted effect of over 40% in size. Further: potency means the concentration at half of the fitted maximal effect. In short, it runs like this:
as §2

A short description of experiment [8]: BET inhibitor-based combinations targeting novel dependencies in MECOM-rearranged (r) AML: AML-194 cell line (AID 2202237; further: nearly all actives have a fitted effect of over 40% in size; further: potency means the concentration at half of the fitted maximal effect). The essentials:
as §1

Experiment [9] addresses Retinaldehyde dehydrogenase 3 (Homo sapiens) (UniProt P47895). The experiment can be described thus: qHTS for Inhibitors of the Aldehyde Dehydrogenase Family (ALDH1A3) Primary screen (AID 2061315).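 Further: plate controls were DMSO vehicle for no effect and reference inhibitor for full effect.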
For experiment [10], the target named is Aldehyde dehydrogenase 1A1 (Homo sapiens) (UniProt P00352). The experiment can be described thus: qHTS for Inhibitors of the Aldehyde Dehydrogenase Family (ALDH1A1) Confirmatory screens (AID 2061316). Further: potency means the concentration at half of the fitted maximal effect; nearly all actives have a fitted effect of over 65% in size.
The target of experiment [11] is Aldehyde dehydrogenase, mitochondrial (Homo sapiens) (UniProt P05091). The experiment can be described thus: qHTS for Inhibitors of the Aldehyde Dehydrogenase Family (ALDH2) Validation screens (AID 2061302; active means well fitted inhibition curve with a large enough effect; title and protocol of this record describe different tests;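 further: plate controls were DMSO vehicle for no effect and maximal DPI positive control response for full effect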).
Experiment [12] has as its target Retinaldehyde dehydrogenase 3 (Homo sapiens) (UniProt P47895). The experiment can be described thus: qHTS for Inhibitors of the Aldehyde Dehydrogenase Family (ALDH1A3) Validation screen (AID 2061312). Further: on the % scale 0 is the no-effect control and ±100 the full control effect; nearly all actives have a fitted effect of over 45% in size.
For experiment [13], the target named is Cellular tumor antigen p53 (Homo sapiens) (UniProt P04637). Briefly: Primary qHTS for small molecule compounds that upregulate eGFP-tagged delta133p53alpha (in C-terminal) cells. (AID 2060324).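 Further: 0% = DMSO wells and 100% = 57.5 µM 5-azacytidine.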 In short, it runs like this: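 Doxycycline (100 ng/ml, 24 h) first induced the eGFP fusion in NCI-H358 C-terminal-tag cells. Washed-out cells then received titrated compounds for 24 h at 37 °C before paraformaldehyde fixation, Hoechst staining and cytometric GFP quantification.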

Values joined by “and” are separate entries in the source; they are usually repeats but may differ in a detail not shown here. Equal entries are not always repeated. Inconclusive results are not listed. Unmarked numbers belong to inactive results. Active and inactive are the calls of the source. Unless noted, the call rests on the fitted dose curve; in most records, active means well fitted curve in the direction sought with a large enough effect; inconclusive means small, poorly fitted or top-dose-only effect, or another doubt; inactive means no such curve, though single readings can be large; an effect the other way counts as inactive or inconclusive.

Turning to `Cc1sc2c(c1C)C(c1ccc(Cl)cc1)=NC(CC(N)=O)c1nnc(C)n1-2` (centres undefined), the activation in experiment [1] is -1.12%. The Potency is 263 nM (active) in experiment [2], 93.4 nM (active) in [3] and 148 nM (active) in experiment [4].

The term viability denotes a read-out of living cells in per cent, often relative to untreated cells. With `C[C@@H]1CC[C@H]2[C@@H](C)C(=O)O[C@@H]3O[C@@]4(C)CC[C@@H]1[C@]32OO4`, the activation in [1] was 0%. In addition, in [2], the viability is 93.5%. Also, the Potency in experiment [3] is 1180 nM (active); in experiment [5], 5250 nM (active).

As for `N=c1c2c(-c3ccccc3)c(-c3ccccc3)n(Cc3ccccc3)c2ncn1C1CCC(O)CC1` (centres undefined), the activation in experiment [1] was 11.7%. Also, the Potency in experiment [6] was 742 nM (active); in experiment [7], 1320 nM (active); in [5], 2630 nM (active); in [8], 4680 nM (active).

`CC(C)(O)C(=O)Nc1ccc([N+](=O)[O-])c(C(F)(F)F)c1`: the activation in experiment [1] is -14.4%. In experiment [6], the Potency was 16600 nM (active). Further, the Potency result in experiment [7] is “inactive”.

Regarding `CN1CN(c2ccccc2)C2(CCN(CCCC(=O)c3ccc(F)cc3)CC2)C1=O`, the activation in experiment [1] is 23.7%. Moreover, the Potency result in experiment [9] was “inactive”. In addition, the Potency in experiment [10] is 22500 nM (active).

As to `O=C(O)CCCc1ccc(N(CCCl)CCCl)cc1`, the activation in experiment [1] was 7.53% and 20.9%. The Potency result in experiment [6] was “inactive”. Further, in [7], the Potency is 2950 nM (active).

Consider `CCOC(=O)c1c(C(C#N)=CN)c2ccc(Cl)c(Cl)c2n1C`, for which the activation in experiment [1] was -1.37%. For the same compound, in [2], the viability is 114%. Moreover, the Potency result in experiment [4], in experiment [7] and in experiment [8] was “inactive” in each case.

On to `C=C1[C@@]23C(=O)O[C@H](C)[C@]24O[C@@]2(C(=C)[C@]5(C=CC(=O)OC5(C)C)CC[C@]32C)[C@H](O)[C@@]1(C)OC4=O`, for which, in [1], the activation is 13%. Moreover, the Potency entry in experiment [9] was “inactive”.

With `C=C1C[C@@H]2[C@H](CC[C@]3(C)C(=O)CC[C@@H]23)[C@@]2(C)C=CC(=O)C=C12`, the activation in experiment [1] is -17.6%. In experiment [6], the Potency was 18600 nM (active). Also, in experiment [7], the Potency entry is “inactive”.

As for `CC1=C(O)C(=O)C=C2C1=CC=C1[C@@]2(C)CC[C@@]2(C)[C@@H]3C[C@](C)(C(=O)O)CC[C@]3(C)CC[C@]12C`, the Potency in [1] was 17200 nM (active); in [3] it was 742 nM (active); in [6], 662 nM (active); in experiment [4] it was 934 nM (active); in experiment [8], 1180 nM (active).

Regarding `NC(N)=NOCCC(N)C(=O)O` (centres undefined), the Potency entry in experiment [11] and in [12] was “inactive” in each case.

Consider `N[C@@H](Cc1ccc(N(CCCl)CCCl)cc1)C(=O)O`, for which the activation in experiment [1] was 29.4%. Further, the Potency in [8] is 2950 nM (active).

For the compound `O=C1/C(=C/c2ccccc2)C[C@@]2(O)[C@H]3Cc4ccc(O)c5c4[C@@]2(CCN3CC2CC2)[C@H]1O5`, the Potency result in experiment [11] and in experiment [12] was “inactive” each time.

In the case of `CC(C)Oc1cccnc1N(C)C1CCN(Cc2ccccc2)CC1`, the Potency result in experiment [11] and in experiment [12] was “inactive” throughout.

With `C=CCN1CCC23c4c5ccc(O)c4O[C@H]2C(=O)CC[C@@]3(O)C1C5` (some centres undefined), the Potency result in experiment [11] and in experiment [12] was “inactive” each time.

Turning to `C[C@@H]1O[C@H](C[N+](C)(C)C)C[C@H]1O`, the Potency entry in [13] and in [11] was “inactive” throughout.

These data come from PubChem BioAssay (NCATS).
